Our source for the growth inhibition values is PubChem BioAssay (NCI).

The structures appear in SMILES notation. This is part of a sample that, as a whole, favours compounds with a hit. Of some 79,000 tested, about 15% had one in any assay. Values without a mark were called inactive. Rule as the data show it: active = growth inhibition above about 70%; inactive = the rest.

The assay can be described thus: NCI Yeast Anticancer Drug Screen. Data for the rad50 strain (AID 155).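 Also: 0% = growth of vehicle-only cultures of the same strain.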 The conditions noted are these: S. cerevisiae rad50 strain growth inhibition; at 50.0 µM; stronger effect = higher value. Here is the method: Growth inhibition of yeast strains with defined genetic alterations is measured as a screen for potential anti-cancer activity. Selected strains with alterations in DNA damage repair or cell cycle control were exposed to compounds and growth inhibition was measured relative to vehicle treated controls. The strain used in this assay is rad50
Regarding `CCCCNC(=O)C(=O)NCCCC`, the growth inhibition was 10.8%.

In the case of `Cc1ccc(N)cc1[N+](=O)[O-]`, the growth inhibition is 11.8%.

Turning to `COc1ccccc1NC(=O)c1cc2cc(Br)ccc2cc1O`, the growth inhibition is 34.8%.

On to `Nc1ccc(NC(=O)c2cccc(N)c2)cc1`, for which the growth inhibition was 15.2%.

In the case of `O=C(Cc1ccccc1)Cc1ccccc1`, the growth inhibition is -1.55%.

Take `O=S(=O)(O)c1cc(O)c2c(N=Cc3ccccc3O)c(S(=O)(=O)O)ccc2c1`: the growth inhibition is 5.15%.

With `O=C(Nc1cccc(NC(=O)Nc2cc(C(F)(F)F)ccc2Cl)c1)Nc1cc(C(F)(F)F)ccc1Cl`, the growth inhibition was 18.8%.

As for `O=C(CS)Nc1ccc2ccccc2c1`, the growth inhibition was 3.5%.

With `CCC(=O)Oc1ccc(OC)cc1`, the growth inhibition is 23.1%.

With `CCOC(=O)/C(=C/c1ccc(OC)cc1)N(CC)CC`, the growth inhibition was -45.8%.

On to `NC(=O)c1ccc(N=C(N)N=C(N)N)cc1`, for which the growth inhibition is 7.3%.

`CC1(O)CCCCC1O` (stereo not given): the growth inhibition is -8.1%.

Take `CCC(C)(O)c1ccc(C)cc1` (stereo not given): the growth inhibition is 26.5%.

For `c1ccc(CN2COc3c(ccc4c3OCN(Cc3ccccc3)C4)C2)cc1`, the growth inhibition is 7.4%.

For the molecule `CCCCC/C=N/Nc1nc(C)cc(=O)[nH]1`, the growth inhibition is 4.85%.

In the case of `CC1(C)/C(=C\CO)C2CCC1C2` (stereo not given), the growth inhibition is 12.7%.

With `CCc1nn(Cc2ccccc2)c2nc(C)c(CCc3ccccc3)c(Cl)c12`, the growth inhibition was -6.85%.

With `O=S(=O)(O)c1ccc(Cl)c(Cl)c1`, the growth inhibition is -0.35%.

Consider `O=C1C=CC(=O)N1c1ccc(I)cc1Cl`, for which the growth inhibition was 29.9%.

With `S=C1CCCCCN1`, the growth inhibition was 47.6%.

As for `CC(O)COc1ccc(-c2ccccc2)cc1` (stereo not given), the growth inhibition is 5.5%.

In the case of `NC(N)=Nc1cc2ccccc2c2ccccc12`, the growth inhibition was -1.2%.

In the case of `NCCCN`, the growth inhibition is 8.9%.

On to `O=C(Cc1nc2ccc([N+](=O)[O-])cc2nc1CC(=O)c1ccccc1)c1ccccc1`, for which the growth inhibition was -2.4%.

Consider `CCCCC(=O)c1ccc(OC)cc1`, for which the growth inhibition was 1.9%.

As to `CCNc1nc2c(cnn2C)c(=O)[nH]1`, the growth inhibition is -16.6%.

For `Oc1ccc(Cc2ccccc2)c2cccnc12`, the growth inhibition was -27.7%.

Regarding `CN(C)Cc1cc(C(C)(C)CC(C)(C)C)ccc1O`, the growth inhibition was 38.2%.

Regarding `O=C(O)/C=C/c1ccc2c(c1)CCC2`, the growth inhibition was 28.6%.

In the case of `O=C(O)[C@@H]1[C@H]2C[C@H]3c4[nH]c5ccccc5c4CCN3C[C@@H]2CC[C@@H]1O`, the growth inhibition is -10.3%.

In the case of `CCCCN(CCCC)CCCO`, the growth inhibition was -14.4%.

In the case of `COC(=O)/C=C\C(=O)OC`, the growth inhibition is 16.1%.

Take `CCOC(=O)C(O)C(O)C(=O)OCC` (stereo not given): the growth inhibition is 21.4%.

Regarding `COC(=O)c1[nH]c(=O)c(C#N)c(C(=O)OC)c1C(=O)c1ccccc1`, the growth inhibition is 5%.

In the case of `CC(C)=C(NC(=O)c1ccccc1)C(=O)O`, the growth inhibition was 14.1%.

Regarding `CCCCCCCCO`, the growth inhibition was 12.1%.

For `CCCCC1(CC)COC(CCC)OC1` (stereo not given), the growth inhibition is 26.4%.

Regarding `O=C(NCc1ccco1)Nc1c(Cl)cc(Cl)cc1Cl`, the growth inhibition is -3.1%.

As for `O=C(/C=C/C(=O)c1ccccc1)c1ccccc1`, the growth inhibition was 41.8%.

Take `CC(=O)N(C)c1ccc([N+](=O)[O-])cc1`: the growth inhibition is 21.8%.
